PLK1 PBD block: inhibitors of human PLK1 polo-box domain binding; P53350; Plk1 PBD binding of FITC phosphopeptide, fluorescence polarization; Potency, µM, hits mostly inhibitors; 360,000 tested, 2.8% active; AID 720504; note: series mostly up to about 57 µM; nearly all actives have a fitted effect of over 65% in size
JMJD2A Tudor inh: blocks the human JMJD2A Tudor domain; Potency, µM (titrated, usually from 114 µM), usual class: inhibitors; O75164; AlphaScreen JMJD2A-Tudor / H3K4me3 peptide binding; 390,000 tested, 4.4% active; note: nearly all actives have a fitted effect of over 50% in size
Target sequence (O75164 whole entry, looked up, the tested form may be a part): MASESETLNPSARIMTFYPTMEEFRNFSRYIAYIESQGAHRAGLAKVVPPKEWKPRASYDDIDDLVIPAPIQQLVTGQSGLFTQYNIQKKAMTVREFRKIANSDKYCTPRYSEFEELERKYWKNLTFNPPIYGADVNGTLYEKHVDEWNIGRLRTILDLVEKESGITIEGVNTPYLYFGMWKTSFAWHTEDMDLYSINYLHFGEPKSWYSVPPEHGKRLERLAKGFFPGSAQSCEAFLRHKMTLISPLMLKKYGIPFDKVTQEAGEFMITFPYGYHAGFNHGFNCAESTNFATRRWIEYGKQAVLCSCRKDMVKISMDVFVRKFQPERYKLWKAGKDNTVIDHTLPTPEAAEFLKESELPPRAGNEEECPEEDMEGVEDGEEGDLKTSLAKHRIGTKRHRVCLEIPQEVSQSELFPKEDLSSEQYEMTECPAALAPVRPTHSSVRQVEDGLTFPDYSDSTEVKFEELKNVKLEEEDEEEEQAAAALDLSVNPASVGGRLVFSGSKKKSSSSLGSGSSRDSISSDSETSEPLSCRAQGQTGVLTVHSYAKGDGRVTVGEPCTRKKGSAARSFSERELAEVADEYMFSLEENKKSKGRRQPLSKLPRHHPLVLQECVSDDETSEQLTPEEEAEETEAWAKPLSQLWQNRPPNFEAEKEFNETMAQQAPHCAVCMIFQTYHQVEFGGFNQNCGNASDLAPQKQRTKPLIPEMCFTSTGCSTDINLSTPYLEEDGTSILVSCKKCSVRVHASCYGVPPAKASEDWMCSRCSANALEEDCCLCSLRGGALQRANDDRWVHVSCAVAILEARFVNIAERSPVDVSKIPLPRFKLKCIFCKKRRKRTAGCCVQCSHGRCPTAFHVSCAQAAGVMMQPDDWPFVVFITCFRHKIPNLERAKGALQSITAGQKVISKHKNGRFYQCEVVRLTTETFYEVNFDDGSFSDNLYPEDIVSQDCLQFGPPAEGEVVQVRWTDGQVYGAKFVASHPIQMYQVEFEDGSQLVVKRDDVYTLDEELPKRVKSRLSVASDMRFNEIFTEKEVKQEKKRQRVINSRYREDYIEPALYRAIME
HP1b chromo inh: HP1-beta chromodomain-methylated histone interaction inhibition; P83916; AlphaScreen HP1-beta / biotin-H3K9me3 peptide binding; Potency, µM (highest dose often 114 µM), actives largely listed as inhibitors; 390,000 tested, 0.56% active; AID 540317; note: nearly all actives have a fitted effect of over 70% in size
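HP1-beta protein (50 nM final) preincubated 30 min at room temperature with biotinylated H3(1-18)K9me3 peptide (50 nM) in PBS pH 7.4, 0.01% Tween-20, then compound added for 30 min. AlphaScreen streptavidin donor/nickel chelate acceptor beads (10 ug/mL final), 30 min dark, luminescence read.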
BAZ2B inh: inhibitors of human BAZ2B bromodomain. 360,000 tested, 4.4% active. Potency, µM (series often up to 114 µM), actives largely listed as inhibitors. AID 504333. AlphaScreen BAZ2B-H3K14Ac peptide displacement. Q9UIF8; note: nearly all actives have a fitted effect of over 60% in size
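Inhibition is scored as reduced AlphaScreen emission. The BAZ2B/b-H3(5-23)K14Ac complex (50 nM each) in PBS pH 7.4, 0.01% Tween-20 meets compound (up to 110 uM) for 30 min at RT before bead addition.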
12-LOX inh: blocks human arachidonate 12S-lipoxygenase; purified 12hLO, xylenol orange hydroperoxide absorbance; 580,000 tested, 1.1% active; P18054; Potency, µM (series often up to 108 µM), most hits filed as inhibitors
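Hydroperoxide product was detected by ferrous iron/xylenol orange as the 573 to 405 nm absorbance ratio. Arachidonic acid at 40 uM (final) was turned over for 30 min at room temperature by 150 nM human 12hLO, pH 7.0 Hepes buffer, after 15 min compound preincubation.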
G9a block: inhibitors of human histone lysine methyltransferase G9a; Q96KQ7; G9a H3K9 monomethylation, AlphaScreen, 2 h; Potency, µM (doses to about 102 µM), actives largely listed as inhibitors; 350,000 tested, 8.8% active; AID 504332; note: nearly all actives have a fitted effect of over 75% in size
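Chemiluminescent proximity detection of H3K9 monomethylation, read after 10 min bead incubation in the dark. Reaction: 20 nM G9a, 500 nM biotin-H3K9 peptide, 20 uM SAM cofactor, 2 h, room temperature, following 15 min enzyme-compound preincubation.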
Hits are given with their value; - = inactive; ? = inconclusive; . = no result shown; [ ] = another dose, or the depositor's remark. This is a sample that favours compounds with a hit; in the whole collection about 9% have one here. Calls come from the whole dose curve; as a rule, active = well fitted curve in the direction sought with a large enough effect; inconclusive = small, poorly fitted or top-dose-only effect, or another doubt; inactive = no such curve, though single readings can be large; an effect the other way counts as inactive or inconclusive.

SMILES	PLK1 PBD block	JMJD2A Tudor inh	HP1b chromo inh	BAZ2B inh	12-LOX inh	G9a block
CC(=O)c1c(C)[nH]c(-c2ccccc2)c1C	-	?	-	50µM	-	-
c1cc(-c2nnc(-c3ccncc3)o2)ccn1	-	-	-	-	-	-
CC(C)CN1CN(Cc2ccco2)CNC1=S	-	-	-	-	-	-
O=C(Cc1ccc(Cl)cc1)N/N=C/c1ccc(O)c(O)c1	-	.	.	.	14µM	.
CCn1c(SCC(=O)OC)nc2sc3c(c2c1=O)CCC3	-	50.1µM	?	50.1µM	?	.
COC(=O)c1ccc(NC(=O)CCn2cnnn2)c(C)c1	.	-	-	-	-	-
Cc1cccc(N2CCN(C(=O)C3CCN(C(=O)c4cc5sccc5n4C)CC3)CC2)c1C	.	?	-	22µM	-	?
NC(=O)c1c(NC(=O)c2cnccn2)sc2c1CCCC2	-	-[11.4 µM]	-	-	-	8.9µM
CCCCCOc1ccc(NC(=O)C(=O)NCC2CCCN2CC)cc1 (stereo unspecified)	-	-[11.4 µM]	-	-	-	-
CCC1c2ccc(C)n2CCN1C(=O)Nc1ccccc1C(=O)OC (stereo unspecified)	-	-	-	-	-	50µM
CCN1C(=NCCCOC(C)C)N[C@@H](CCc2ccccc2)[C@H](C(=O)NCCCOC(C)C)[C@H]1C	24µM	?	-	-	?	.
C[C@@H](C(=O)NC1CCN(Cc2ccccc2)CC1)N1C(=O)N2CCc3c([nH]c4ccccc34)[C@@]2(C)C1=O	-	?	-	?	-	-
COc1ccc(S(=O)(=O)N2CCCCCC2)cc1C(=O)N1CCN(C(C)=O)CC1	-	.	.	.	-	.
COCCNCCCOc1ccc(Cl)cc1Br	-	7.9µM	?	50µM	-	11µM
NC(=O)COC(=O)c1cc(-c2ccco2)nc2ccccc12	-	-	-	-	28µM	16µM
CCOc1ccc(OCC)c(NC(=O)CSc2nnnn2CC)c1	-	-	-	-	-	-
c1ccc(-c2c(-c3ccccc3)n(Cc3ccco3)c3ncnc(NCCCn4ccnc4)c23)cc1	?	45µM	?	32µM	.	?
CC1CCN(S(=O)(=O)c2cccc(C(=O)Nc3nncs3)c2)CC1	-	-	-	-	?	.
CC(C)CN(C(=O)C1CC1)c1c(N)n(Cc2ccccc2)c(=O)[nH]c1=O	-	-	-	-	-	-
N#CCSc1ccccc1NC(=O)COc1ccc(-c2nnco2)cc1	-	-	-	?	-	-
COC(=O)CSCc1nc2ccccc2[nH]c1=O	12µM	-	-	-	?	20µM
COc1ccc(CCCc2nnc(SCC(=O)Nc3nccs3)n2C)cc1C	-	-	-	-	-	-[12.7 µM]
COc1cc(OC)cc(-c2nnc(SCC(=O)N3CCCC3)o2)c1	-	-	-	-	-	-
CC(=O)Nc1ccc(NC(=O)c2c(-c3ccccc3Cl)noc2C)cc1	-	-	-	-	-	-
CC(=O)Nc1cccc(S(=O)(=O)N2CCN(S(=O)(=O)c3c(F)cccc3F)CC2)c1	.	-	.	.	.	.
SMILES	PLK1 PBD block	JMJD2A Tudor inh	HP1b chromo inh	BAZ2B inh	12-LOX inh	G9a block
O=S(=O)(Nc1ccc(Cl)cc1)c1ccc(N2CCOCC2)c(NC(=S)NCCN2CCOCC2)c1	1.7µM	79µM	?	?	?	4.5µM
O=C1C(n2ccc3ccccc32)c2cccc(F)c2N1Cc1ccc(C(F)(F)F)cc1 (stereo unspecified)	.	.	.	.	45µM	.
Cc1c(C(=O)NCC2COc3ccccc3O2)oc2ccc(S(=O)(=O)N3CCOCC3)cc12 (stereo unspecified)	-	-	-	-	-	50µM
CCNc1nc(NC(C)C)nc(NS(=O)(=O)c2ccc(Cl)cc2)n1	-	-	-	-	?	-
CC(=O)Nc1ccc(-c2sc(Nc3ccccc3)n[n+]2C)cc1	-	-	-	-	-	.
COc1cc2nc(N(CCCN(C)C)C(=O)c3ccc(C(=O)c4ccccc4)cc3)sc2cc1OC	-	?	?	?	?	50µM
O=S(=O)(Nc1ccc(O)c2ccccc12)c1cccs1	12µM	13µM	45µM	-	32µM	7.1µM
CCCC(=O)Nc1nnc(SCC(=O)N2C(C)CCCC2C)s1 (stereo unspecified)	-	-	-	-	-	-
CCC(C)(C)NC(=O)c1ccc(-c2nnc3ccc(NC(=O)C4CC4)cn23)cc1	.	.	.	.	-	.
Cc1ccc(S(=O)(=O)Nc2nc3ccccc3nc2Nc2cccc(S(=O)(=O)N3CCCC3)c2)cc1	27µM	-[11.4 µM]	-	-	?	-[12.7 µM]
COCCN(CCOC)Cc1cc(=O)oc2cc(C)c(Cl)cc12	-	.	.	.	45µM	.
CCc1ccc([C@@H]2CC=C(C(=O)O)[C@H](c3ccc(Br)cc3)N2S(=O)(=O)c2ccc(C)cc2)cc1	27µM	-	-	.	?	.
Cc1ccc2oc(-c3ccccc3C(=O)O)cc(=O)c2c1	-	-[11.4 µM]	-	-	-	-
c1ccc(CNc2nc3ccccc3n3cnnc23)cc1	-	?	-	-	-	-
O=C(c1ccc(C(F)(F)F)cc1)N1CCC(=O)N(C(COCc2ccc(C(F)(F)F)cc2)Cc2ccccc2)CC1 (stereo unspecified)	-	-	-	?	-	44.7µM
COc1ccc2c(c1)c(=O)oc1cc(OCC(=O)NC3CC3)ccc12	-	-	-	?	-	?
COC(=O)C1=C(C)N(c2cc(C)cc(C)c2)/C(=C/c2ccco2)C1=O	-	79.4µM	-	50.1µM	-	?
N#Cc1cc2c(nc1SCc1ccncc1)CCC2	?	22µM	-	-	?	3.2µM
CCc1cc(Cn2nc(-c3ccccc3)cc2C(=O)NCCOC)on1	-	-	-	-	-	-[12.7 µM]
O=C(C[n+]1ccccc1)N/N=C/c1ccc(Cl)cc1	-	?	-	50µM	-	-[12.7 µM]
CCOC(=O)CC(=O)COc1nc2cc3c(nc2o1)CCCC3	-	?	-	-	?	45µM
Oc1ccc(C=NNc2nc3ccccc3s2)c(O)c1	-	?	-	.	-	.
CCC(CO)Oc1cc(NC(=O)c2ccccc2F)c2ncn(C(C)C)c2c1 (stereo unspecified)	-	-	-	.	28.2µM	.
CCOC(=O)c1c(NC(=O)C2C3CCC(O3)C2C(=O)O)sc(C)c1-c1ccc(C)cc1 (stereo unspecified)	?	-	-	-	?	.
CCNCc1ccc(OCCO)c(OC)c1	.	.	.	.	-	.
Cc1nc2ccc(NC(=O)Cc3cccc(F)c3)cc2s1	-	-	-	-	-	-
